A selection: hits, their analogues and other compounds. The true share with any hit is near 4.1%.
Peg3 prom inh – Peg3 promoter activity inhibition. HeLa PEG-Prom luciferase reporter, luminescence, overnight. inhibition, % at 20 µM. 360,000 compounds, 1.7% hits;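 active means inhibition of at least 50% at 20 µM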
MITF TRPM1 inh – reduces MITF-dependent TRPM1 promoter luciferase signal. SK-MEL-5 TRPM1 promoter luciferase, 24 h. inhibition, % at 12.5 µM. 330,000 compounds, 0.83% hits;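 active means mean inhibition across replicates of 60% or more, whatever share of single replicates reaches that level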
Shn3 inh set2 – reduces Shn3 3'UTR luciferase signal in osteoblasts; inhibition, % at 12.5 µM; Clone20 osteoblast Shn3 3'UTR firefly luciferase, 24 h; 360,000 compounds, 0.52% hits; AID 588674;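 active means mean inhibition of at least 75% with every replicate also reaching 75%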;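 further: 0% = median of neutral control wells and 100% = pilot-screen positive control compound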
LMP1 NFkB inh – Epstein-Barr LMP1 NF-kappaB reporter inhibition; LMP1-induced NF-kappaB luciferase reporter cells, luminescence; inhibition, % at 12.5 µM; 350,000 compounds, 0.69% hits; AID 504558; in the data active means inhibition above about 41%;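 further: 0% = neutral control wells and 100% = reference inhibitor control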
TROY NFkB inh – TROY signaling inhibition; Q293 LMP1-TROYcd NF-kB luciferase reporter, 4 h; inhibition, % at 10 µM; 360,000 compounds, 0.98% hits; AID 1347056;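 active means compounds whose plate-normalised and pattern-corrected inhibition of the luciferase reporter signal at the single screening dose is 50% or more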
TWEAK-Fn14 inh – inhibitors of TWEAK-Fn14 interaction signaling; inhibition, % at 10 µM; 360,000 compounds, 2% hits; TWEAK-stimulated Fn14 reporter cells, luciferase luminescence, 8 h; in the data active means inhibition above about 50%
* hit, by the source's call; ! = a repeat was not active.

Results for O=C(Nc1ncccc1O)c1ccc2c(c1)OCCO2 ?
Peg3 prom inh: -145.7; MITF TRPM1 inh: -21.0; Shn3 inh set2: -133.9; LMP1 NFkB inh: 32.4; TROY NFkB inh: -4.4; TWEAK-Fn14 inh: -4.7

What do the screens show for `CCCCCn1c(=N)n(CC(O)COc2ccccc2OC)c2ccccc21` (stereo not drawn)?
Peg3 prom inh: 43.0; MITF TRPM1 inh: 6.0; Shn3 inh set2: 86.3*!; LMP1 NFkB inh: -4.6; TROY NFkB inh: 6.8; TWEAK-Fn14 inh: -5.4

How did Cc1ccc(S(=O)(=O)N(CC(=O)N=Nc2c(O)[nH]c3ccccc23)c2cccc(C)c2)cc1 do in these assays?
Peg3 prom inh: 17.1; MITF TRPM1 inh: 13.0; Shn3 inh set2: -1.0; LMP1 NFkB inh: -0.8; TROY NFkB inh: 33.3; TWEAK-Fn14 inh: 52.0*

What do the screens show for `Cc1nc2sc(-c3ccccc3)cc2c(=O)[nH]1`?
Peg3 prom inh: -19.6; MITF TRPM1 inh: 20.7; Shn3 inh set2: -33.0; LMP1 NFkB inh: 36.3; TROY NFkB inh: 31.9; TWEAK-Fn14 inh: 56.5*

How did O=C1CC(=O)N(Cc2ccco2)C(=O)N1 do in these assays?
Peg3 prom inh: -6.6; MITF TRPM1 inh: -10.0; Shn3 inh set2: 8.8; LMP1 NFkB inh: -2.5; TROY NFkB inh: 0.9; TWEAK-Fn14 inh: 3.9

How did O=C(NCCCO)C(=O)NCc1ccncc1 do in these assays?
Peg3 prom inh: 2.0; MITF TRPM1 inh: 3.6; Shn3 inh set2: -14.7; LMP1 NFkB inh: -3.2; TROY NFkB inh: -17.2; TWEAK-Fn14 inh: 4.4

What do the screens show for `COc1cc(CSc2nnnn2-c2ccc(C)cc2)cc(OC)c1OC`?
Peg3 prom inh: 25.9; MITF TRPM1 inh: 23.5; Shn3 inh set2: 90.4*; LMP1 NFkB inh: 26.7; TROY NFkB inh: 53.6*; TWEAK-Fn14 inh: 48.2

What do the screens show for `CC1CCCC(NC(=O)C2N(CCCN3CCCC3)C(=O)C3C(C(=O)Nc4cccc(Cl)c4)C4C=CC32O4)C1C` (stereo not drawn)?
Peg3 prom inh: 3.2; MITF TRPM1 inh: -0.5; Shn3 inh set2: -11.6; LMP1 NFkB inh: -4.5; TROY NFkB inh: 18.9; TWEAK-Fn14 inh: -10.1

What do the screens show for `COc1ccc2cc3cc(C(=O)Nc4cc(OC)c(OC)c(OC)c4)oc3nc2c1`?
Peg3 prom inh: 42.5; MITF TRPM1 inh: 32.1; Shn3 inh set2: 28.9; LMP1 NFkB inh: 31.6; TROY NFkB inh: 26.3; TWEAK-Fn14 inh: 63.5*

How did COC(=O)[C@]12CCCCC=C1N(Cc1ccco1)C(=O)[C@H](CC(=O)N1CCC(c3ccccc3)CC1)C2 do in these assays?
TROY NFkB inh: 3.6; TWEAK-Fn14 inh: -4.4

How did O=C(c1ccccc1)c1ccc2nc(-c3ccc(NC(=O)c4ccccc4Br)cc3)[nH]c2c1 do in these assays?
Peg3 prom inh: 6.1; MITF TRPM1 inh: -25.9; Shn3 inh set2: 15.6; LMP1 NFkB inh: 2.6; TROY NFkB inh: 5.5; TWEAK-Fn14 inh: -7.4

What do the screens show for `COc1ccccc1NS(=O)(=O)c1cccc(C(=O)NC2CCN(Cc3ccccc3)CC2)c1`?
Peg3 prom inh: 16.8; MITF TRPM1 inh: 23.6; Shn3 inh set2: 86.7*; LMP1 NFkB inh: 31.9; TROY NFkB inh: 21.8; TWEAK-Fn14 inh: 33.1

How did COc1cccc(CNC(=O)c2ccc(NC(=O)CC3SC(N4CCCC4)=NC3=O)cc2)c1 (stereo not drawn) do in these assays?
Peg3 prom inh: 21.3; MITF TRPM1 inh: 6.6; Shn3 inh set2: 0.6; LMP1 NFkB inh: 12.1; TROY NFkB inh: -4.1; TWEAK-Fn14 inh: 10.5

Results for O=C(/C=C/c1cccnc1)/C=C/c1cccnc1 ?
Peg3 prom inh: 109.0*; MITF TRPM1 inh: 96.4*; Shn3 inh set2: 94.4*; LMP1 NFkB inh: -45.7; TROY NFkB inh: 72.1*; TWEAK-Fn14 inh: 100.8*

How did NCCOc1ccc(C23CC4CC(CC(C4)C2)C3)cc1 do in these assays?
Peg3 prom inh: 101.2*; MITF TRPM1 inh: 42.9; Shn3 inh set2: 5.1; LMP1 NFkB inh: -17.7; TROY NFkB inh: 21.7; TWEAK-Fn14 inh: 7.6

How did O=C(COc1ccccc1)N/N=C/c1ccc([N+](=O)[O-])o1 do in these assays?
Peg3 prom inh: -37.3; MITF TRPM1 inh: 68.0*; Shn3 inh set2: -5.5; LMP1 NFkB inh: -6.1; TROY NFkB inh: -63.8; TWEAK-Fn14 inh: 14.7

Results for Cn1c(=O)c2c(nc(NCc3ccco3)n2C/C=C/c2ccccc2)n(C)c1=O ?
Peg3 prom inh: 29.2; MITF TRPM1 inh: 54.0; Shn3 inh set2: 87.9*; LMP1 NFkB inh: 41.8*; TROY NFkB inh: 41.1; TWEAK-Fn14 inh: 55.4*

Results for CC(Sc1nn(-c2ccc(F)cc2)c(=S)s1)C(=O)c1c(N)n(C)c(=O)n(C)c1=O (stereo not drawn) ?
Peg3 prom inh: 8.4; MITF TRPM1 inh: -18.7; Shn3 inh set2: -18.6; LMP1 NFkB inh: 12.4; TROY NFkB inh: 30.5; TWEAK-Fn14 inh: 14.8

Results for Cc1ccc(OCC(=O)N/N=C/c2ccc([N+](=O)[O-])o2)cc1 ?
Peg3 prom inh: 1.8; MITF TRPM1 inh: 63.6*; Shn3 inh set2: -5.7; LMP1 NFkB inh: -7.2; TROY NFkB inh: 8.0; TWEAK-Fn14 inh: 0.1

What do the screens show for `CC(=O)c1ccc(NC(=O)c2noc3c2CCC3)cc1`?
Peg3 prom inh: 28.1; MITF TRPM1 inh: 55.7; Shn3 inh set2: 39.6; LMP1 NFkB inh: 65.1*; TROY NFkB inh: 54.0*; TWEAK-Fn14 inh: 94.5*

How did CCOC(=O)c1sc(NC(=O)CCN2CCN(C)CC2)c(C(=O)OCC)c1C do in these assays?
Peg3 prom inh: 83.6*; MITF TRPM1 inh: 29.2; Shn3 inh set2: -10.5; LMP1 NFkB inh: -5.3; TROY NFkB inh: -6.4; TWEAK-Fn14 inh: 18.5

Results for Fc1ccc(F)c(C2=NNC(=Nc3ccccc3F)SC2)c1 ?
Peg3 prom inh: -354.6; MITF TRPM1 inh: -48.5; Shn3 inh set2: 36.3; LMP1 NFkB inh: -130.3; TROY NFkB inh: -35.6; TWEAK-Fn14 inh: 14.9

Results for Cc1cnc(C(=O)OCc2csc(CC(=O)Nc3ccccc3C)n2)cn1 ?
Peg3 prom inh: -2.4; MITF TRPM1 inh: 9.3; Shn3 inh set2: -1.4; LMP1 NFkB inh: -5.7; TROY NFkB inh: -18.1; TWEAK-Fn14 inh: -14.4

How did C=CCn1c(CNC(=O)c2ccccc2F)nnc1SCC(=O)N1CCOCC1 do in these assays?
Peg3 prom inh: 9.4; MITF TRPM1 inh: -2.4; Shn3 inh set2: -2.7; LMP1 NFkB inh: 3.1; TROY NFkB inh: 2.3; TWEAK-Fn14 inh: 0.9

How did CCCOc1ccc(/C=C2/C(=O)ON=C2C)cc1Cl do in these assays?
Peg3 prom inh: 64.7*; MITF TRPM1 inh: 14.1; Shn3 inh set2: 6.4; LMP1 NFkB inh: 10.1; TROY NFkB inh: 7.7; TWEAK-Fn14 inh: -3.5

Screens from PubChem.
